Test results published in PubChem BioAssay AID1159580 (chemical genetic matrix, 2015).
Several values for one entry are separate records, joined by “and”; a condition that tells them apart may be missing. Equal entries are not always repeated. About 2,000 (36%) of roughly 5,500 compounds were called active. Not shown: some 18% with an inconclusive outcome. No stated cut-off is given here; in the data, active means normalized growth mostly below about 0.91 (no sharp cut-off); inconclusive means no clear call, values can overlap the other calls; inactive means mostly above about 0.92. The list shows a part of the results.

Test: chemical genetic growth profiling, strain panel (AID 1159580);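 further: tested at 20 µM; growth read once vehicle control cultures reached saturation at 30 °C; 1 = growth at the plate median or of vehicle wells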
Conditions: S. cerevisiae deletion strains, growth OD

Measured: normalized growth

CC(=O)O[C@H]1CC[C@@]2(C)C(=CCC3C2CC[C@@]2(C)C3CC[C@@H]2C(C)CCCC(C)C)C1 (stereo partly drawn)
inactive: locus YAL021C, strain ccr4, stronger effect = lower value 1 | locus YAL026C, strain drs2, stronger effect = lower value 1 | locus YAL030W, strain snc1, stronger effect = lower value 0.985 | locus YBL061C, strain skt5, stronger effect = lower value 0.994 | locus YBR009C, strain hhf1, stronger effect = lower value 0.994 | locus YBR021W, strain FUR4, stronger effect = lower value 0.996 | locus YBR023C, strain chs3, stronger effect = lower value 0.998 | locus YBR171W, strain sec66, stronger effect = lower value 0.976 | locus YBR229C, strain ROT2, stronger effect = lower value 1.01 | locus YBR231C, strain swc5, stronger effect = lower value 0.988 | locus YBR279W, strain paf1, stronger effect = lower value 0.997 | locus YCL011C, strain gbp2, stronger effect = lower value 0.992 | locus YCL016C, strain dcc1, stronger effect = lower value 1.01 | locus YCL029C, strain bik1, stronger effect = lower value 1.02 | locus YCL061C, strain MRC1, stronger effect = lower value 0.988 | locus YCL069W, strain vba3, stronger effect = lower value 0.998 | locus YCR088W, strain abp1, stronger effect = lower value 0.988 | locus YDL005C, strain med2, stronger effect = lower value 0.981 | locus YDL035C, strain GPR1, stronger effect = lower value 1.03 | locus YDL040C, strain nat1, stronger effect = lower value 0.975 | locus YDL074C, strain BRE1, stronger effect = lower value 1.04 | locus YDL101C, strain DUN1, stronger effect = lower value 1.01 | locus YDL134C, strain PPH21, stronger effect = lower value 1.02 | locus YDL185W, strain tfp1, stronger effect = lower value 1.03 | locus YDL192W, strain arf1, stronger effect = lower value 1.05 | locus YDR001C, strain nth1, stronger effect = lower value 0.993 | locus YDR069C, strain doa4, stronger effect = lower value 0.987 | locus YDR101C, strain arx1, stronger effect = lower value 1.02 | locus YDR137W, strain rgp1, stronger effect = lower value 1.01 | locus YDR159W, strain sac3, stronger effect = lower value 0.993 | locus YDR162C, strain NBP2, stronger effect = lower value 1.02 | locus YDR195W, strain ref2 0.943 | locus YDR297W, strain sur2, stronger effect = lower value 0.99 | locus YDR318W, strain mcm21, stronger effect = lower value 1.03 | locus YDR334W, strain swr1, stronger effect = lower value 0.988 | locus YDR335W, strain msn5, stronger effect = lower value 1 | locus YDR388W, stronger effect = lower value 1.03 | locus YDR392W, strain spt3, stronger effect = lower value 0.958 | locus YDR502C, strain sam2, stronger effect = lower value 1.02 | locus YEL003W, strain gim4, stronger effect = lower value 0.988 | locus YEL037C, strain rad23, stronger effect = lower value 0.996 | locus YEL061C, strain CIN8 (second series), stronger effect = lower value 0.992 | locus YEL061C, strain CIN8, stronger effect = lower value 1.01 | locus YER015W, strain faa2, stronger effect = lower value 0.995 | locus YER016W, strain bim1, stronger effect = lower value 0.994 | locus YER110C, stronger effect = lower value 1.03 | locus YER111C, strain swi4, stronger effect = lower value 0.979 | locus YER155C, strain BEM2 (second series), stronger effect = lower value 0.97 | locus YER155C, strain BEM2, stronger effect = lower value 0.992 | locus YER167W, strain BCK2, stronger effect = lower value 1.02 | locus YFR010W, strain ubp6, stronger effect = lower value 0.986 | locus YGL078C, strain dbp3, stronger effect = lower value 1.02 | locus YGL086W, strain mad1, stronger effect = lower value 1.01 | locus YGL167C, strain pmr1, stronger effect = lower value 0.989 | locus YGL173C, strain kem1, stronger effect = lower value 0.99 | locus YGL227W, strain vid30, stronger effect = lower value 0.978 | locus YGL240W, strain doc1, stronger effect = lower value 0.969 | locus YGL248W, strain PDE1, stronger effect = lower value 1.02 | locus YGL253W, strain hxk2, stronger effect = lower value 0.995 | locus YGR078C, strain PAC10, stronger effect = lower value 1.03 | locus YGR135W, strain pre9, stronger effect = lower value 1.02 | locus YGR252W, strain gcn5, stronger effect = lower value 1.03 | locus YHR013C, strain ard1, stronger effect = lower value 0.997 | locus YHR027C, strain rpn1, stronger effect = lower value 0.997 | locus YHR030C, strain SLT2, stronger effect = lower value 1.01 and 0.967 | locus YHR079C, strain IRE1 (second series), stronger effect = lower value 1.02 | locus YHR079C, strain IRE1, stronger effect = lower value 0.974 | locus YHR094C, strain hxt1, stronger effect = lower value 1.01 | locus YHR129C, strain ARP1, stronger effect = lower value 1.02 | locus YHR142W, strain chs7, stronger effect = lower value 1.01 | locus YHR200W, strain rpn10, stronger effect = lower value 1.03 | locus YIL066C, strain RNR3, stronger effect = lower value 1.04 | locus YIL073C, strain SPO22, stronger effect = lower value 1.1 | locus YIL125W, strain kgd1, stronger effect = lower value 1.01 | locus YIR030C, strain dcg1, stronger effect = lower value 1.02 | locus YJL092W, strain hpr5, stronger effect = lower value 0.998 | locus YJL095W, strain BCK1 (second series), stronger effect = lower value 1.01 | locus YJL095W, strain BCK1, stronger effect = lower value 1.03 and 0.973 | locus YJL115W, strain asf1, stronger effect = lower value 1 | locus YJL129C, strain trk1, stronger effect = lower value 0.998 | locus YJL134W, strain LCB3, stronger effect = lower value 1.01 | locus YJL154C, strain vps35, stronger effect = lower value 1 | locus YJL164C, strain tpk1, stronger effect = lower value 1.01 | locus YJL166W, strain qcr8, stronger effect = lower value 0.993 | locus YJL168C, strain set2, stronger effect = lower value 1.02 | locus YJL187C, strain SWE1 (second series), stronger effect = lower value 1.02 | locus YJL187C, strain SWE1, stronger effect = lower value 0.997 | locus YJR043C, strain POL32, stronger effect = lower value 1.03
